# Measured values taken from PubChem BioAssay (EPA / NIEHS).
# Records with an inconclusive call do not appear. Active and inactive are the calls of the source. Rule for the calls: active = hit-call score of the fitted dose curve at least 0.9, where 1 is the maximum; inconclusive = response in the unintended direction; inactive = score below 0.9.
# Legend:
# [1] = biological target: rat Opioid Receptor, Non-selective Binding, Oprm1 (gene 25601) (UniProt P33535); test: NVS_GPCR_rOpiate_NonSelective: NovaScreen (NVS) G Protein-Coupled Receptor Assay for rat Opioid Receptor, Non-selective Binding (AID 2283318)
# How it was run: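 Rat forebrain membranes, cell-free radioligand binding with filter-based scintillation counting, read 1.5 h after dosing. Primary screen in duplicate at 25 uM; actives retested in concentration series. Loss of signal versus DMSO baseline scored.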
# [2] = biological target: rat Neurokinin-3 Receptor (NK3), Tacr3 (gene 24808) (UniProt P16177); test: NVS_GPCR_rNK3: NovaScreen (NVS) G Protein-Coupled Receptor Assay for rat Neurokinin-3 Receptor (NK3) (AID 2283310)
# How it was run: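 Rat cortical membranes; radioligand binding with filtration and scintillation counting, 2 h after dosing. Primary screen in duplicate at 25 uM, then concentration-response up to 50 uM; loss of binding signal relative to DMSO.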
# [3] = biological target: rat Opioid Receptor, Non-selective Sodium (Na+) Binding, Oprm1 (gene 25601) (UniProt P33535); test: NVS_GPCR_rOpiate_NonSelectiveNa: NovaScreen (NVS) G Protein-Coupled Receptor Assay for rat Opioid Receptor, Non-selective Sodium (Na+) Binding (AID 2283311)
# How it was run: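 Rat forebrain membranes, radioligand displacement with filter scintillation counting, 1.5 h incubation. Screened in duplicate at 25 µM; hits then run in concentration-response up to 50 µM; loss of binding fitted versus DMSO.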
# [4] = biological target: rat Neurokinin-1 Receptor (NK1), Tacr1 (gene 24807) (UniProt P14600); test: NVS_GPCR_rNK1: NovaScreen (NVS) G Protein-Coupled Receptor Assay for rat Neurokinin-1 Receptor (NK1) (AID 2283309)
# How it was run: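 Rat submaxillary gland membranes; radioligand displacement read by filter-based scintillation counting after 1 h. Primary screen in duplicate at 25 uM; actives retested in concentration series; loss of binding fitted versus DMSO.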
# [5] = biological target: human Neonicotinoid receptor (NNR), CHRNA2 (gene 1135) (UniProt Q15822); test: NVS_LGIC_hNNR_NBungSens: NovaScreen (NVS) Ligand-Gated Ion Channel Assay for human Neonicotinoid receptor (NNR) (AID 2283313)
# Procedure: NVS_LGIC_hNNR_NBungSens is a biochemical, single-readout assay that uses extracted gene-proteins from Human neuroblastoma membrane cells in a tissue-based cell-free assay. Measurements were taken 2 hours after chemical dosing in a 48-well plate.NVS_LGIC_hNNR_NBungSens is one of one assay component(s) measured or calculated from the NVS_LGIC_hNNR_NBungSens assay. It is designed to make measurements of radioligand binding, a form of binding reporter, as detected with scintillation counting signals by Filter-based radiodetection technology.Data from the assay component NVS_LGIC_hNNR_NBungSens was analyzed into 1 assay endpoint. This assay endpoint, NVS_LGIC_hNNR_NBungSens, was analyzed in the positive analysis fitting direction relative to DMSO as the negative control and baseline of activity. Using a type of binding reporter, loss-of-signal activity can be used to understand changes in the binding as they relate to the gene CHRNA2. Furthermore, this assay endpoint can be referred to as a primary readout, because the performed assay has only produced 1 assay endpoint. To generalize the intended target to other relatable targets, this assay endpoint is annotated to the ion channel intended target family, where the subfamily is ligand-gated ion channel. […]
# [6] = biological target: Voltage-dependent N-type calcium channel subunit alpha-1B (Rattus norvegicus) (UniProt Q02294); test: NVS_IC_rCaChN: NovaScreen (NVS) Ion Channel Assay for rat Calcium Channel, Type N (CaChN) (AID 2283317)
# [7] = biological target: rat Glutamate Metabotropic Receptor 5 (MGluR5), Grm5 (gene 24418) (UniProt P31424); test: NVS_GPCR_rmMGluR5: NovaScreen (NVS) G Protein-Coupled Receptor Assay for rat Glutamate Metabotropic Receptor 5 (MGluR5) (AID 2283307)
# How it was run: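 Rat whole-brain membrane preparation; filter-based radioligand binding read by scintillation counting, 1.5 h after dosing. Single-point screen at 25 uM in duplicate; hits over threshold (e.g. 30% inhibition) retested in concentration-response up to 50 uM; loss of signal vs DMSO.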
# [8] = biological target: rat Neonicotinoid receptor (NNR), Chrna7 (gene 25302) (UniProt Q05941); test: NVS_LGIC_rNNR_BungSens: NovaScreen (NVS) Ligand-Gated Ion Channel Assay for rat Neonicotinoid receptor (NNR) (AID 2283315)
# How it was run: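 Radioligand displacement binding on rat cortical membranes, 2.5 h incubation, filtration and scintillation counting. Loss of specific binding fitted relative to DMSO.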
# [9] = biological target: rat Somatostatin Receptor (SST), Sstr1 (gene 25033) (UniProt P28646); test: NVS_GPCR_rSST: NovaScreen (NVS) G Protein-Coupled Receptor Assay for rat Somatostatin Receptor (SST) (AID 2283314)
# How it was run: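 Rat forebrain membranes; radioligand displacement read by filter-based scintillation counting 1 h after dosing. Primary screen in duplicate at 25 uM. Actives (e.g., 30% inhibition) were rerun as concentration-response to 50 uM max and fitted against DMSO.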
# Sequence of rat Opioid Receptor, Non-selective Sodium (Na+) Binding, Oprm1 (gene 25601) (P33535 whole entry, looked up): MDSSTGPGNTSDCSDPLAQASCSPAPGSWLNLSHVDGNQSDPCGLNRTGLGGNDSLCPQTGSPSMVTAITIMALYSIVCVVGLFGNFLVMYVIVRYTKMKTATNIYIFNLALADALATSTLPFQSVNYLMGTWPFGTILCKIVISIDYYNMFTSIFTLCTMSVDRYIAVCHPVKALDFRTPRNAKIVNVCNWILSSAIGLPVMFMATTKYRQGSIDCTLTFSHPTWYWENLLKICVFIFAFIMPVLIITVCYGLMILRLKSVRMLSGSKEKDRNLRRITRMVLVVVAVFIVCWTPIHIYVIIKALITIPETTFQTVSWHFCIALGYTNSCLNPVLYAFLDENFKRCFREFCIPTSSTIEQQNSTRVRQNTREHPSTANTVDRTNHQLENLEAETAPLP
# Sequence of rat Opioid Receptor, Non-selective Binding, Oprm1 (gene 25601) (P33535 whole entry, looked up): as above
# Sequence of rat Somatostatin Receptor (SST), Sstr1 (gene 25033) (P28646 whole entry, looked up): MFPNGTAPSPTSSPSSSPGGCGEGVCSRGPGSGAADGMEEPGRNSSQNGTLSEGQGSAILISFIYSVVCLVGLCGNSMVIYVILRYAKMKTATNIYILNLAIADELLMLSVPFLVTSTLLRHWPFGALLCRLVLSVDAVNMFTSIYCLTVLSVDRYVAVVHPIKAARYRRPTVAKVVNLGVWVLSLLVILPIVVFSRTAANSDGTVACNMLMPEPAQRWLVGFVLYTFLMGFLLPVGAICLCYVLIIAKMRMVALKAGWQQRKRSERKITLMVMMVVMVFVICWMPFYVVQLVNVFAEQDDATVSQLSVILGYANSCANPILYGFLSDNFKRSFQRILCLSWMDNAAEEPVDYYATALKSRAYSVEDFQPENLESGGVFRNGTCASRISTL
# Sequence of rat Neurokinin-3 Receptor (NK3), Tacr3 (gene 24808) (P16177 whole entry, looked up): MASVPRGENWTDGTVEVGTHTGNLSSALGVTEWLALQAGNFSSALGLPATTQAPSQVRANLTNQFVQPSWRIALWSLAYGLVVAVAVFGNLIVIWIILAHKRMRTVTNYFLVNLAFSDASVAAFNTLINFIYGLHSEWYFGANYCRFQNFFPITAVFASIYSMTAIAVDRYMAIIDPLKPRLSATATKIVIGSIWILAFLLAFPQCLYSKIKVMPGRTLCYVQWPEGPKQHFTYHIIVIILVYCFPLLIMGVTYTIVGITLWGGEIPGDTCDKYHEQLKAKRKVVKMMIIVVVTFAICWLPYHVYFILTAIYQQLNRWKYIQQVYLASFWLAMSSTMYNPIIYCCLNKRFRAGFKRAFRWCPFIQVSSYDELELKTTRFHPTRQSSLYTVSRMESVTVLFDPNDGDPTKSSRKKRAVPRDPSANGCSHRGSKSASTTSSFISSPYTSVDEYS
# Sequence of rat Glutamate Metabotropic Receptor 5 (MGluR5), Grm5 (gene 24418) (P31424 whole entry, looked up): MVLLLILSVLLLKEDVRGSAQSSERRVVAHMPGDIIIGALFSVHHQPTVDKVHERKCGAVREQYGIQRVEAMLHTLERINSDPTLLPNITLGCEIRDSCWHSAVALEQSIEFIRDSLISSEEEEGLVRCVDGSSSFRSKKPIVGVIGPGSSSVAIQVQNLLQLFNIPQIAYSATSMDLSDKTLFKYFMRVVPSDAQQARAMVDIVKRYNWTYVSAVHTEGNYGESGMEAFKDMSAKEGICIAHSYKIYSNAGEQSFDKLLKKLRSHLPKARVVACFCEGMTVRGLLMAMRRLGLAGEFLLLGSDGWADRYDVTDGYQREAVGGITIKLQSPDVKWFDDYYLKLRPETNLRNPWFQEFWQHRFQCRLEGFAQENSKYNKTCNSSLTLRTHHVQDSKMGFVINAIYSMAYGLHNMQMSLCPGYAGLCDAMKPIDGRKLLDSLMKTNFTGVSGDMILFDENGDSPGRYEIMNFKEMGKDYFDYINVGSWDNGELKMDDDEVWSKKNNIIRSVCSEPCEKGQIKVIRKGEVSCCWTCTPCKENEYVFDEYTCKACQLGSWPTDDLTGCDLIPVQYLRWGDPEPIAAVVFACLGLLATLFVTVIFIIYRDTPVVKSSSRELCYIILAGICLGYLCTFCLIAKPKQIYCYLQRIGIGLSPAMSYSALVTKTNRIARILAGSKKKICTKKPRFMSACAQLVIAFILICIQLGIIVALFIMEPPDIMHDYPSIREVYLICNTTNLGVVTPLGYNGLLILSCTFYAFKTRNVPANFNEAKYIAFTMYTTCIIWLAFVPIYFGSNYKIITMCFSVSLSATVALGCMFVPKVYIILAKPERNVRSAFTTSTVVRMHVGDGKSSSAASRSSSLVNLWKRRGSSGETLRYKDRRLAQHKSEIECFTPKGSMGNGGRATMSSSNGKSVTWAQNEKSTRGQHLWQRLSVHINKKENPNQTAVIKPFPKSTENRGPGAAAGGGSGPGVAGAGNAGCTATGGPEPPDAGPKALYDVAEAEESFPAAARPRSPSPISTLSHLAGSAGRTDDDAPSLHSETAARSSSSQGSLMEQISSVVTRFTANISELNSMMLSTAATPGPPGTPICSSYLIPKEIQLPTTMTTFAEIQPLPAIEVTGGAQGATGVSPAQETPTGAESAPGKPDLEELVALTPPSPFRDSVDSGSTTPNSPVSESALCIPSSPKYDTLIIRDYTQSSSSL
# Sequence of rat Neurokinin-1 Receptor (NK1), Tacr1 (gene 24807) (P14600 whole entry, looked up): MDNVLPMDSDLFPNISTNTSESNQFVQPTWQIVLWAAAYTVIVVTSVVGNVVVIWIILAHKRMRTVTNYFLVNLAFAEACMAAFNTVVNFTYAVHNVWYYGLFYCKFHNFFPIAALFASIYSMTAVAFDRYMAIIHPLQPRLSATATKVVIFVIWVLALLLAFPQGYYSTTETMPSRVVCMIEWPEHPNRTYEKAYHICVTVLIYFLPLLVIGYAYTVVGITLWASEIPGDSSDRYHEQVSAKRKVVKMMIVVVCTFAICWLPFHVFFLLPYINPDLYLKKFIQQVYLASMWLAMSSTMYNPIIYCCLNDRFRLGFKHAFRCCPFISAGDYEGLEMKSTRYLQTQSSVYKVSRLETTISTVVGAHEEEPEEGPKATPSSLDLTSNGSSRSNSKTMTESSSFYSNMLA
# Sequence of human Neonicotinoid receptor (NNR), CHRNA2 (gene 1135) (Q15822 whole entry, looked up): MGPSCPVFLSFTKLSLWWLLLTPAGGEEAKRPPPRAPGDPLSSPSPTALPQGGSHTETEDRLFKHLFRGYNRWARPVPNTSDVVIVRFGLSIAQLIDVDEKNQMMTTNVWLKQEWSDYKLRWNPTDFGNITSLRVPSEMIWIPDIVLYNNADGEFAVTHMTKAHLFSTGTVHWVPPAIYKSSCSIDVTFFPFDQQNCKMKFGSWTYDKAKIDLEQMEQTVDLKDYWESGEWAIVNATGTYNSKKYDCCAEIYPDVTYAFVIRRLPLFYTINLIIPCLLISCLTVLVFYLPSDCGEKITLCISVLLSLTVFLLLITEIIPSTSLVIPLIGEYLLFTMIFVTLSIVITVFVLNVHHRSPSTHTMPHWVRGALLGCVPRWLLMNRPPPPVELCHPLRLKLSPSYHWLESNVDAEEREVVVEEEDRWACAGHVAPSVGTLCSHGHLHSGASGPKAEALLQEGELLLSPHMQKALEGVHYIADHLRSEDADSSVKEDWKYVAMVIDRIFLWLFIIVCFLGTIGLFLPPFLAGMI
# Sequence of rat Neonicotinoid receptor (NNR), Chrna7 (gene 25302) (Q05941 whole entry, looked up): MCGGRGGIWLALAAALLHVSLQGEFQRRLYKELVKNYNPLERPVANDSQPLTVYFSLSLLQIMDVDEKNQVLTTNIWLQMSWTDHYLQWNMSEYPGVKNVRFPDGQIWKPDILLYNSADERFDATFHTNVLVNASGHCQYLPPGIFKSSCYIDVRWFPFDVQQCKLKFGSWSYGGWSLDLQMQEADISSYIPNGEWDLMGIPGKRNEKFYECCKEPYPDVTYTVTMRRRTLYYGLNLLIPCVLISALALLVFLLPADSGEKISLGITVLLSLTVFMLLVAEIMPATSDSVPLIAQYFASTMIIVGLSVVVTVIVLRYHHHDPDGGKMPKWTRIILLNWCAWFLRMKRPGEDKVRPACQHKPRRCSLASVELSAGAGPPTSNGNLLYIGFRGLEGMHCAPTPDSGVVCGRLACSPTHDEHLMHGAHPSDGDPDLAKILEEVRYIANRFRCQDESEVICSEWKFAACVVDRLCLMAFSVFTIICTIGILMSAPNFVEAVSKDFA
smiles,measurement,setting,value
CCCCC(CC)COC(=O)c1ccc(C(=O)OCC(CC)CCCC)c(C(=O)OCC(CC)CCCC)c1 (configuration not stated),outcome,[1],inactive
CCCCCCCCn1sccc1=O,outcome,[2],inactive
same,AC50,[3],32.5 µM (active)
C[C@]12C=CC3=C4CCC(=O)C=C4CC[C@H]3[C@@H]1CC[C@@H]2O,AC50,[4],25 µM (active)
CC(C)(C)OOC(=O)c1ccccc1,outcome,[4],inactive
O=C(Oc1ccc(Br)cc1)N1CCN2CCC1CC2,AC50,[5],8.47 µM (active)
Clc1ccc(C(c2ccc(Cl)cc2)C(Cl)(Cl)Cl)cc1,outcome,[4],inactive
ClC1=C(Cl)C2(Cl)C3C(Cl)C=CC3C1(Cl)C2(Cl)Cl (configuration not stated),outcome,[6],inactive
CCN(CC)CCO,outcome,[7],inactive
CCOC(=O)[C@]1(c2ccccc2)Oc2ccccc2[C@@H]1N,AC50,[3],21.3 µM (active)
same,outcome,[5],inactive
same,AC50,[8],25 µM (active)
same,AC50,[1],7.52 µM (active)
CC(C)(C)C(O)(CCc1ccc(Cl)cc1)Cn1cncn1 (configuration not stated),AC50,[4],12.9 µM (active)
Cn1cc(-c2ccccc2)c(=O)c(-c2cccc(C(F)(F)F)c2)c1,outcome,[7],inactive
CS(=O)(=O)NC(=O)c1cc(Oc2ccc(C(F)(F)F)cc2Cl)ccc1[N+](=O)[O-],AC50,[9],1.38 µM (active)
same,outcome,[6],inactive
CCCCCCCCOC(=O)c1ccc(C(=O)OCCCCCCCC)c(C(=O)OCCCCCCCC)c1,AC50,[9],0.326 µM (active)
N#CC(Br)Br,outcome,[2],inactive
O=[N+]([O-])C(Br)(CO)CO,AC50,[3],11 µM (active)
same,AC50,[1],16 µM (active)
CCC[CH2][Sn]([Cl])([CH2]CCC)[CH2]CCC,AC50,[7],25 µM (active)
same,AC50,[2],1.43 µM (active)
same,AC50,[3],8.92 µM (active)
same,outcome,[9],inactive
same,outcome,[6],inactive
same,AC50,[1],3.98 µM (active)
